Only some compounds are listed: those with a hit (about 3.2% of all), similar ones and a draw of the others.
p53null 39C kill: kills p53 null cells at the nonpermissive temperature; H1299 p53-null (neo) cells, 39C, ATPlite viability, 24 h; Potency, µM (titrated, usually from 46.1 µM), for the others: at the top dose activity, negative = cell killing, usual class: cytotoxic; 55,000 tested, 0.97% active; AID 904;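 further: 0% = DMSO only and -100% = full killing by 100 µM tamoxifen; nearly all actives have a fitted effect of over 50% in size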
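Luminescent ATP signal reported cell survival after H1299 lines (neo, p53 null; or p53 A138V) received up to 46 uM compound and 24 hr incubation at 39C.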
S16 F2sN tox: S16 Schwann cell cytotoxicity; S16 Pmp22-F2sN Schwann cells viability, CellTiter-Glo, 24 h; Potency, µM (highest dose often 57.5 µM), inactives show at the highest dose activity change, negative = cytotoxicity, most hits filed as cytotoxic; 43,000 tested, 0.48% active; further: nearly all actives have a fitted effect of over 65% in size
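Luminescence from CellTiter-Glo, read by CCD camera after a 15 min room-temperature incubation, served as the viability signal. Reporter Schwann cells (S16 Pmp22-F2sN) had been treated with pin-transferred compounds for 24 h at 37C.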
p53null 32C kill: selectivity test: cytotoxicity in p53 null cells, permissive temperature. 55,000 tested, 0.62% active. Potency, µM (doses to about 46.1 µM), for the others: at the top dose activity change, negative = cytotoxicity, usual class: cytotoxic. H1299-neo p53 null cells, ATP luminescence, 24 h, 32C;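 further: 0% = DMSO only and -100% = full killing by 100 µM tamoxifen; nearly all actives have a fitted effect of over 55% in size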
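Cells lacking p53 (H1299-neo) are plated at 600 per well and allowed to settle overnight at 37C. Test compounds (up to 46 uM) are added and held 24 hours at 32C, then ATP is quantified by luminescence.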
pS6 MEF inh: reduces mTORC1 signaling in Tsc2 and p53 null MEF cells; Tsc2-/- p53-/- MEF, phospho-rpS6 immunofluorescence/PI, 24 h; Potency, µM (highest dose often 38.3 µM), for inactives: at the top dose activity change, negative = inhibition, hits mostly inhibitors; 44,000 tested, 0.78% active; AID 493208;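 further: plate controls were DMSO for no effect and rapamycin for full effect; nearly all actives have a fitted effect of over 50% in size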
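Tsc2-/-, p53-/- MEFs (empty-vector stable line) in DMEM + 10% FBS were treated with compounds 24 h at 37 degree Celsius, fixed, and immunostained for phospho-rpS6 (Alexa-488) with propidium iodide counterstain. Laser-scanning cytometry gave % positive cells, normalized against 7.5 nM rapamycin and DMSO.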
PMP22 txn: PMP22 gene transcription modulation; 43,000 tested, 2% active; S16 Pmp22-F2sN Schwann cells (luciferase reporters placed in the Pmp22 gene), FLuc/NLuc coincidence luminescence, 24 h; Potency, µM (doses to about 57.5 µM), inactives show at the top dose activity change, negative = inhibition, most hits filed as inhibitors; AID 1508649; active means clear falling dose curves in both reporters; inconclusive means both reporters move, but less clearly or upward; inactive means either reporter flat; the % is the NLuc reporter signal
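S16(c9) Schwann cells with FLuc/NLuc coincidence reporter in the Pmp22 3' UTR; compounds pin-transferred, 24 h at 37C. Dual-luciferase read: FLuc first, then NLuc after Stop&Glo, each 10 min at room temperature.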
Numbers without * were called inactive; ? = inconclusive; . = not tested or not shown; [ ] = dose if it differs, or a comment. Unless noted, the call rests on the fitted dose curve; in most records, active means well fitted curve in the direction sought with a large enough effect; inconclusive means small, poorly fitted or top-dose-only effect, or another doubt; inactive means no such curve, though single readings can be large; an effect the other way counts as inactive or inconclusive. Unless noted, on the % scale 0 is the no-effect control and ±100 the full control effect; potency means the concentration at half of the fitted maximal effect.

SMILES	p53null 39C kill	S16 F2sN tox	p53null 32C kill	pS6 MEF inh	PMP22 txn
CCOC(=O)c1c(-c2ccccc2)oc2ccc(NS(=O)(=O)c3ccc(C)cc3C)cc12	37%	.	30%	-1%	.
CC1CCCN(C(=O)c2cc3c(Cl)nc4ccccc4c3s2)C1 (configuration not stated)	-14%	0%	-4%	-1%	-77%
CCCc1nn2c(C)c(-c3ccccc3)nc2s1	10µM*	4%	7.9µM*	-3%	?
CCOc1ccc(-c2cn3c(n2)sc2cc(C(=O)NCCCN4CCCCCC4)ccc23)cc1	-5%	?	10%	3%	?
COc1cccc(NC(=O)CSc2c3c(nc4ccccc24)CCCC3)c1	-16%	?	54%	?	?
N#Cc1ccccc1NC(=O)c1cc2c(=O)n3ccccc3nc2s1	10%	-30%	1%	-13%	-6%
Cc1ccc(C(=O)Nc2ccc3nc(SCC(=O)N4CCc5ccccc54)sc3c2)cc1	-11%	5%	-14%	-6%	-42%
Cc1cc(C)cc(NC(=O)Cn2c(=O)oc3cc(S(=O)(=O)N4CCCC4)ccc32)c1	-14%	16%	10%	-9%	-27%
O=C(CC(Nc1ccc(Cl)cc1)C(=O)O)c1ccccc1 (configuration not stated)	14µM*	.	?	.	.
COC(=O)c1c(-c2ccc(Cl)cc2)noc1N1CCN(c2ccc(C(C)=O)cc2)CC1	-12%	?	2%	-15%	2.7µM*
COCCCNC(=O)c1c(NC(=O)c2nc(S(C)(=O)=O)ncc2Cl)sc2c1CCCC2	2%	3.5µM*	-8%	-29%	2µM*
COc1cc(Cl)c(C)cc1NC(=O)c1cc2ccc3cccnc3c2[nH]1	-10%	-1%	20µM*	-2%	?
COc1ccc(OC)c(C(=O)CC2(O)C(=O)N(Cc3ccccc3C)c3ccccc32)c1 (configuration not stated)	?	?	14%	?	-25%
COC(=O)c1c(-c2ccc(Cl)cc2)noc1N1CCN(c2ccccc2F)CC1	-6%	10%	-3%	1%	6%
CCN(C(=O)C1CCN(S(=O)(=O)c2cc(Br)cc3c2N(C(C)=O)CC3)CC1)c1cccc(C)c1	-7%	?	6%	3%	8.9µM*
Cc1cccc(NC(=O)c2cc(-c3ccc4c(c3)OCCO4)on2)c1	1.3µM*	-2%	1.3µM*	-16%	-9%
Cc1cccc(CSc2ncc(Cl)c(C(=O)Nc3nc4ccc(F)cc4s3)n2)c1	-8%	-12%	-9%	4%	?
Cc1ccc2[nH]cc(C(c3ccccc3)c3ccc(C)s3)c2c1 (configuration not stated)	16µM*	-27%	11µM*	?	?
CCc1ccc(N2CCn3c2nc2c3c(=O)n(Cc3c(F)cccc3Cl)c(=O)n2C)cc1	13µM*	8%	2%	-1%	10%
Cc1cc(C)c2c(N)c(C(=O)Nc3ncc(C)s3)sc2n1	1µM*	.	0.89µM*	.	.
CC1=C(C(=O)Nc2cccnc2)C(c2ccccc2)n2nc(-c3ccc(O)cc3)nc2N1 (configuration not stated)	45%	-29%	7%	-4%	13%
Cc1ccccc1CN1C(=O)C(O)(CC(=O)c2cccc(Br)c2)c2ccccc21 (configuration not stated)	32µM*	-24%	?	-14%	?
CCCCOC(=O)c1cccc(NC(=O)c2cc3ccccc3o2)c1	13µM*	-15%	10µM*	17%	?
CCCCS(=O)(=O)c1oc(-c2cccs2)nc1S(=O)(=O)c1ccc(F)cc1	55%	2.8µM*	23%	2.1µM*	3µM*
CC(C)N(Cc1ccccc1)C(=O)c1nc(-c2ccc(Cl)cc2)n2c1CCCCC2	-23%	.	8%	-1%	.
SMILES	p53null 39C kill	S16 F2sN tox	p53null 32C kill	pS6 MEF inh	PMP22 txn
Cc1c(Cl)cccc1-c1ccc(CNc2ccc3[nH]c(=O)[nH]c3c2)o1	-1%	?	-8%	-9%	?
Cc1oc(-c2cccc(Cl)c2)nc1CN1CCC(C(=O)NC(C)c2ccccc2)CC1 (configuration not stated)	-28%	-10%	-6%	0%	?
CCN(CC)c1ccc(NS(=O)(=O)c2ccc(-c3cnc(C4CC4)o3)cc2)c(C)c1	48%	1.8µM*	?	0%	?
COC(=O)C1CCN(C(c2ccccc2)c2sc3nc(-c4ccco4)nn3c2O)CC1 (configuration not stated)	33%	4%	-5%	-1%	40%
CC(C)N(C)C1CCN(S(=O)(=O)c2ccc3[nH]c(=O)ccc3c2)CC1	16%	4%	5%	2%	5%
CCN1CCN(C(=O)Cn2ncc3c4ccccc4n(Cc4c(C)cc(C)cc4C)c3c2=O)CC1	?	?	9%	16µM*	?
COc1ccc(CNC(=O)c2ccc3nc(C(C)C)oc3c2)cc1OC	1%	28µM*	-2%	0%	?
O=C(NCCc1ccc(Cl)cc1)C(=O)NCC(c1ccco1)S(=O)(=O)c1ccc(Cl)cc1 (configuration not stated)	10%	?	-7%	1.2µM*	?
Cc1ccc(CNC(=O)Cn2c(SCC(=O)Nc3ccc(F)cc3)nc3ccccc32)cc1	13µM*	?	?	?	?
CCCN1CCN(CCCNC(=O)c2ccc3c(c2)sc2nc(-c4ccc(OCC)cc4)cn23)CC1	25µM*	?	?	?	?
CCOC(=O)c1ccc(-c2ccc(/C=C(\C#N)c3nc4ccc(C)cc4[nH]3)o2)cc1	6.3µM*	?	?	22%	-166%
Cc1c(-c2ccc(Cl)cc2)c(=O)oc2c(CN3CCOCC3)c(O)ccc12	-3%	-4%	-8%	0%	?
CCC(C)S(=O)(=O)c1oc(-c2ccc(F)cc2)nc1S(=O)(=O)c1ccc(F)cc1 (configuration not stated)	-17%	6.3µM*	25µM*	0.83µM*	2.5µM*
Cc1ccccc1NC(=O)c1c2c(nc3ccccc13)C(=O)N(C1CCCCC1)C2	-17%	-1%	7%	-16%	?
Cc1ccc(/C=C/c2onc(C)c2S(=O)(=O)N2CCC(C(=O)N3CCN(c4ccccc4F)CC3)CC2)cc1	1%	9%	2%	-4%	-17%
CCc1ccc(-c2nn(CC(=O)NC3CCCC3)c3c2cnc2ccc(C)cc23)cc1	-14%	-1%	-2%	-6%	6%
CCc1nn(CC(=O)NCc2ccccc2Cl)c(=O)c2cccn12	16µM*	2%	-20%	2.6µM*	3%
CCSc1ncc(Cl)c(C(=O)Nc2sc3c(c2C(=O)NCCCOC)CCCC3)n1	6%	-5%	2%	0%	4%
COc1ccccc1NC(=O)c1c(NCc2ccc(C)o2)sc2c1CCCCC2	20%	5%	?	?	14µM*
